We go through 72 compounds from ChEMBL document CHEMBL3988442, “University of Dundee, Small-Polar-MMV Screening Library” (2021).

Screen size: about 53,000 compounds; about 900 (1.7%) showed an effect of 50% or more. Shown is part of a subset that was picked to be rich in strong results.

This experiment concerns Mycobacterium tuberculosis. Briefly: Cornell - Phenotypic assay to identify agents that inhibit growth of Mycobacterium tuberculosis. It is filed as functional. On the set-up: scale not given: direction of the effect not stated beside the values. The conditions noted are these: 10 mM as filed; unlikely as a test dose.
For `Cc1cc(Nc2ccc(F)cn2)cc(C2CCN(Cc3ncc[nH]3)C2)n1` (configuration not stated), the “Percent Effect” value is 67.32%.

With `Nc1cc(-c2cccs2)nn(CC(=O)NCC2CCCCC2)c1=O`, the “Percent Effect” value is 91.2%. In the case of `Cc1nc(C2CCCN(C(=O)c3cc(Cl)c4c(c3)OCO4)C2)no1` (configuration not stated), the “Percent Effect” value is on record as 12.39%. In the case of `CCCC(=O)NCCc1cc(NC)nc(-c2ccccn2)n1`, the “Percent Effect” value is listed as 8.218%. For `COc1ccccc1Oc1cncc(C2CCCN(C)C2)n1` (configuration not stated) the value was 10.25%; for `CCNC(=O)NCc1ccc(-n2ccc(C(F)(F)F)n2)cc1`, 21.88%. The same measure for `Cc1noc(CN(Cc2ccc3c(c2)OCO3)C2CCCC2)n1`: 4.979%; for `OC1CN(c2nc3c(C(F)(F)F)cccc3s2)C1`: -37.29%; for `CS(=O)(=O)N1CC[C@]2(O)CCN(CCCC(=O)c3ccccc3)C[C@@H]2C1`: 2.425%.

`COCc1nc(CNc2cc(C)nc(N3CCCCC3)n2)no1`: the “Percent Effect” value is on record as -11.46%. The same measure for `Cc1nn(CCCNC(=O)C2CCN(S(C)(=O)=O)CC2)cc1Cl`: 12.8%; for `Cc1nn(C)c(N2CCOCC2)c1CNC1CCCCNC1=O` (configuration not stated): -11.46%; for `COc1cccc(N2CCC(N3C[C@@H](NC(C)=O)[C@H](C(C)C)C3)CC2)c1`: 34.03%.

In the case of `Fc1cccc(N2CCCC3(CN(Cc4ccccn4)CCO3)C2)c1.O=C(O)C(F)(F)F.O=C(O)C(F)(F)F.O=C(O)C(F)(F)F` (configuration not stated), the “Percent Effect” value was 43.65%.

`O=c1[nH]c2nc(N3CCSCC3)ncc2c(=O)n1-c1cccc(F)c1`: the “Percent Effect” value was 12.37%.

With `O=C(O)C1CCCN1c1nc(-c2ccc(Cl)cc2)cc(C(F)(F)F)n1` (configuration not stated), the “Percent Effect” value was 38.69%. The same measure for `c1ccc(COc2ccccc2NC2CCOCC2)nc1`: 50.88%; for `CN1CCCN(C(=O)c2cnsn2)c2cc(Cl)ccc21`: 23.17%; for `Cn1cc(S(=O)(=O)N2CCC(OCCCc3ccccc3)C2)cn1` (configuration not stated): 25.94%. For the compound `CCn1c(C)cc(C(=O)N2CCC(Nc3cccnn3)CC2)c1C`, the “Percent Effect” value was 7.118%.

Regarding `Cc1nc(C)n(CC2CCCN(c3ncnc4sccc34)C2)n1` (configuration not stated), the “Percent Effect” value amounted to -6.342%. For the compound `Cn1cc(-c2cnc(N3CCOCC3)nc2)cc1C(=O)O`, the “Percent Effect” value was determined as 44.3%. For `Cc1cc(N2CCC(Cc3ccncc3)C2)ncn1` (configuration not stated) the value was -20.77%.

`N#Cc1ncn(CCC(=O)Nc2ccc(F)c(F)c2)n1`: the “Percent Effect” value is 34.8%. For `Cc1ccc(CSc2nc(N)cc(NCCC(N)=O)n2)cc1` the value was 44.65%; for `O=C(O)c1cc(NS(=O)(=O)c2ccccc2F)ccc1N1CCSCC1`, -53.64%. As for `CCOc1cccc2c1OCC(C(=O)NS(=O)(=O)c1ccc(Cl)cc1)=C2`, the “Percent Effect” value came to 104.6983%. For `Cc1ncc2c(n1)C1(CCN(C(=O)C3CC3)CC1)OCC2.Cl` the value was 55.8%. For `CN1CCCC(c2cccc(-c3cccc(C(F)(F)F)c3)n2)C1` (configuration not stated) the value was 30.4%; for `CC(=O)Nc1nc(SCc2ccc3c(c2)OCO3)ns1`, 6.348%; for `NCCc1cccc(CN2CCN(c3cccc(Cl)c3)C(=O)C2)c1`, 12.48%.

Regarding `Cc1cccc(NC2CCN(C(=O)Nc3cccc4[nH]ccc34)CC2)n1`, the “Percent Effect” value came out at 103.5%. Regarding `Cc1nonc1OCCNC(=O)COc1ccc(Cl)cc1Cl`, the “Percent Effect” value worked out at 17.56%. For `COCC1CN(Cc2ccccn2)Cc2cn(C)nc21.O=C(O)C(F)(F)F.O=C(O)C(F)(F)F.O=C(O)C(F)(F)F` (configuration not stated) the value was 31.55%; for `CN1CCCCCC1C(=O)NCCCn1ncc2ccccc21` (configuration not stated), 28.62%. The same measure for `Cc1nc(O)cc(C2(C)CCCNC2)n1.Cl` (configuration not stated): 37.37%; for `O=S(=O)(Nc1cnc(N2CCCC2)nc1)c1ccc(OC(F)(F)F)cc1`: 94.98%.

Consider `O=C(CNC1(c2ccc(Cl)cc2)CCOCC1)NC1CCCC1`, for which the “Percent Effect” value is reported as 28.07%. The same measure for `CC1=C(C(=O)N2CCOC(Cc3cccc(C(F)(F)F)c3)C2)OCCO1` (configuration not stated): 22.58%; for `COc1cccc(CCC(=O)Nc2ccn(C)n2)c1OC`: -2.109%. For `Cc1cc2ccccc2n1CCC(=O)N1CCN(C)CC1C(N)=O` (configuration not stated) the value was 81.47%. As for `Cc1nc(CN2CCO[C@@H]3CN(Cc4ccsc4)C[C@@H]3C2)cs1.O=C(O)C(F)(F)F.O=C(O)C(F)(F)F`, the “Percent Effect” value turned out to be 22.49%. The same measure for `Cc1ccc(CN2C[C@H](OCCN(C)C)[C@H]3COC[C@H]32)o1.O=C(O)C(F)(F)F.O=C(O)C(F)(F)F`: 19.04%; for `Cn1ncc(NC(=O)c2noc3c2CCCC3)c1C(=O)N1CCCCC1`: 1.181%; for `Cn1cc(NC(=O)N2CCC(c3ccccc3)CC2)ccc1=O`: 23.03%. For `Cc1cc(N2CCC(CO)(CC3CCCCO3)CC2)c2ccccc2n1` (configuration not stated) the value was 0.8134%; for `CCOc1cccc2c1OCC(C(=O)NS(=O)(=O)c1c(C)noc1C)=C2`, 106%.

In the case of `CCc1nnc2sc(-c3cc(C(C)C)n[nH]3)nn12`, the “Percent Effect” value came out at -59.74%.

For the compound `O=c1[nH]c(CCN2CCN(CC(F)(F)F)CC2)nc2ccccc12`, the “Percent Effect” value stood at 106.7%. The same measure for `O=C(Nc1ccccc1)c1ccc(NCc2ccncc2)nn1`: 71.71%; for `Cn1nc(-c2cccc(Cl)c2)c(Br)c1C(=O)O`: 24.18%.

In the case of `CCNc1ncc(C(=O)NCc2ccc3nsnc3c2)cn1`, the “Percent Effect” value stood at 105.6%. The same measure for `CC(C)c1ccc(CN2CCN(C(=O)c3cc(C4CC4)[nH]n3)CC2)cc1`: -22.19%; for `COCCN1C(=O)CC(N2CCN(c3ccccc3)CC2)C1=O` (configuration not stated): 12.26%; for `FC1(F)CCN(Cc2cccnc2)CC12CCN(c1ccccn1)C2.O=C(O)C(F)(F)F.O=C(O)C(F)(F)F.O=C(O)C(F)(F)F` (configuration not stated): -7.439%.

In the case of `CCC(CO)NCc1ccc(-c2ccc(Cl)cc2)o1.Cl` (configuration not stated), the “Percent Effect” value came to 16.24%. As for `CNc1oc(-c2ccc(S(=O)(=O)N(C)C)o2)nc1C#N`, the “Percent Effect” value came to 17.81%. For `CC(=O)N1C[C@@H]2CN(S(=O)(=O)C3CC3)CCO[C@@H]2C1` the value was -7.882%; for `COc1ccc(CNC(Cc2ccsc2)c2ccc(C)cn2)cc1OC.Cl` (configuration not stated), 26.36%.

For the compound `CCCC(=O)NCC(Cc1cccc(F)c1)N1CCCC1=O` (configuration not stated), the “Percent Effect” value is listed as 2.564%.

Take `COc1ccc(CN(Cc2ccco2)Cc2[nH]cnc2C)c(OC)c1.O=C(O)CC(O)(CC(=O)O)C(=O)O`: the “Percent Effect” value is reported as 39.21%. For `CNc1oc(COc2ccc3c(c2)OCO3)nc1C#N` the value was -5.351%; for `COc1cccc(OC)c1CNC(Cc1ccsc1)c1ccc(C)cn1` (configuration not stated), 62.45%; for `Cc1cc(C)n(C2CN(Cc3ccccn3)C2)n1`, -9.481%. The same measure for `COc1coc(C(=O)Nc2nc(-c3cccnc3)cs2)cc1=O`: 11.19%; for `Cc1nn(CC(C)C)c(N(C)C)c1CNCc1cccnc1N(C)C`: 34.46%; for `Cn1cccc1C(O)CNC(=O)c1ccc(F)c(F)c1` (configuration not stated): 19.39%. `CNc1cncc(C2CCCN2C(=O)CCn2ccnc2)n1` (configuration not stated): the “Percent Effect” value was -11.08%. The same measure for `Cc1nc(NCC2CC2)nc2c1COCC21CCN(CC(=O)N(C)C)C1` (configuration not stated): -16.56%. For `CS(=O)(=O)CCCC(=O)Nc1cc(-c2cccc(F)c2F)n[nH]1` the value was -2.681%; for `CNC(=O)CNC(=O)c1ccc(-c2scnc2C)nc1`, 51.37%.

For the compound `CC(C)n1nccc1CN1Cc2nccn2CC1c1ccccc1` (configuration not stated), the “Percent Effect” value came out at 55.64%.
